# Values joined by “and” are separate entries in the source; they are usually repeats but may differ in a detail not shown here. Equal entries are not always repeated. Inconclusive results are not listed. A structure can be active in one record and inactive in another. Active and inactive are the calls of the source. Rule for the calls: active = hit-call score of the fitted dose curve at least 0.9, where 1 is the maximum; inconclusive = response in the unintended direction; inactive = score below 0.9.
# Test system: frog Estrogen Receptor (ER2), gene 100174814
# Assay: ATG_frER2_XSP2: Attagene TRANS-FACTORIAL Multi-Species (XSP2) HepG2 Assay for frog Estrogen Receptor (ER2) (AID 2283828)
# Method: ATG_XSP2_multi-species_TRANS is a cell-based, multiplexed assay created by modifying the existing Attagene TRANS-FACTORIAL system to include a panel of nuclear receptors from some or all the following species: human (Homo sapiens), mouse (Mus musculus), frog (Xenopus laevis), zebrafish (Danio rerio), chicken (Gallus gallus), and turtle (Chrysemys picta). The ECOTOX-FACTORIAL format uses HepG2, a human liver cell line, with measurements taken at 24 hours after chemical dosing in a 24-well plate. Xsp2 included 3 nM 6-alpha-fluorotestosterone and 1.5 nM norgestrel to stimulate the androgen receptor.ATG_frER2_XSP2 is one of 29 assay components measured or calculated from the ATG_XSP2_multi-species_TRANS assay. It is designed to make measurements of mRNA induction, a form of inducible reporter, as detected with fluorescence intensity signals by Reverse transcription polymerase chain reaction (RT-PCR) and Capillary electrophoresis technology.The assay endpoint ATG_frER2_XSP2 was analyzed in the positive analysis fitting direction relative to DMSO as the negative control and baseline of activity. Using a type of inducible reporter, measures of mRNA for gain-of-signal activity can be used to understand the reporter gene at the transcription factor-level as they relate to the gene ER. Furthermore, this assay endpoint can be referred to as a primary readout, because this assay has produced multiple assay endpoints where this one serves a reporter gene function. To generalize the intended target to other relatable targets, this assay endpoint is annotated to the nuclear receptor intended target family, where the subfamily is steroidal.
# Human liver HepG2 cells are transiently transfected with multiple reporter transcription units (MRTUs) in 6-well plates using FuGene 6 reagent (Roche; 3 ml FuGene/1 mg DNA). The MRTU constructs are regulated by a cis-regulating element (promoter). […] A major difference between the CIS and TRANS system is that in CIS activities of endogenous TFs are measured, whereas the TRANS assay evaluates changes in activities of exogenous, chimeric NR-Gal4 proteins. […] At the end of 24 hour incubation, total RNA was isolated using TriZol reagent (Invitrogen). The isolated RNA is then reverse-transcribed using oligo(dT) primer and Mo-MLV reverse transcriptase (Invitrogen) with DNAse I (Ambion) treatment for 30 min. The one-tenth of the produced cDNA was amplified by PCR using Taq DNA polymerase (Invitrogen) and two reporter sequence-specific primers. The PCR products were fluorescently labeled by primer extension with 6-arboxyfluorescein (6-FAM) 5'-labeled reporter sequence-specific primer (2 min at 95 C, 20 s at 68 C and 10 min at 72 C) and these products were digested with 5U of HpaI (New England Biolabs) for 2h at 37 C. The fragments were purified using Qiaquick PCR columns (Qiagen), analyzed on an ABI 3130xL genetic analyzer (Applied Biosystems) with peak positions identified by using a set of X-rhodamine (ROX)-labeled MapMarker1000 molecular weight standards (BioVentures). The raw capillary electrophoresis data was processed using Attagraph software (Attagene).
Compound,AC50,outcome
Oc1ccc2ccc3cccc4ccc1c2c34,8.67 µM (active) and 1.64 µM (active),
CCCCC(CC)COC(=O)c1ccc(C(=O)OCC(CC)CCCC)c(C(=O)OCC(CC)CCCC)c1 (configuration not stated),36.8 µM (active),inactive
Clc1ccc(C(c2ccc(Cl)cc2)C(Cl)(Cl)Cl)cc1,30.9 µM (active),
CCCCOC(=O)c1ccccc1C(=O)OCc1ccccc1,24.7 µM (active),
Clc1ccc(C(c2ccc(Cl)cc2)C(Cl)Cl)cc1,5.5 µM (active),
O=[N+]([O-])c1ccc(Oc2ccc(Cl)cc2Cl)cc1,27 µM (active),inactive
CCC[CH2][Sn]([Cl])([CH2]CCC)[CH2]CCC,,inactive
CCC(C)c1ccc(O)cc1 (configuration not stated),9.87 µM (active) and 3.44 µM (active),
CC(C)(C)C(O)(CCc1ccc(Cl)cc1)Cn1cncn1 (configuration not stated),,inactive
c1ccc2c(c1)-c1cccc3cccc-2c13,33.4 µM (active) and 25.2 µM (active),

# Reference: PubChem BioAssay (EPA / NIEHS)
